In PubChem BioAssay (NCATS) one finds max response and Potency data, which are given here for 32 compounds.

Values joined by “and” are separate entries in the source; they are usually repeats but may differ in a detail not shown here. Equal values may be shown once. Records with an inconclusive call do not appear. Values without a mark were called inactive. Active and inactive are the calls of the source. Calls follow the shape of the dose curve; as a rule, active = well fitted inhibition curve with a large enough effect; inconclusive = small, poorly fitted or top-dose-only effect; inactive = flat fitted curve, though single readings scatter. Where a SMILES comes first, the peptide text is derived from it. Bridges are numbered along the chain shown (N, C = ends).
% is scaled to controls: 0 for no effect and ±100 for the full control effect; potency is read from the fitted curve at half-maximal effect.

The test concerns KB-3-1. The test can be described thus: Cytotoxic Profiling of Annotated Libraries Using Quantitative High-Throughput Screening (AID 1296008). Also: nearly all actives have a fitted effect of over 60% in size. The note with it: Five cell lines viability, CellTiter-Glo ATP luminescence, 48-72 h; max response: hits give low values. The essentials:
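Cells exposed to compounds for 48 or 72 hr at 37 degrees Celsius. Viability read as ATP-coupled luminescence with CellTiter-Glo after 10 min at room temperature.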
(In general: ATP-based viability assays read luminescence as a measure of living cells.)
On to `CCCCCCCCCC(=O)O`, for which the max response was -12.8%.

For the compound `CCOC(=O)[C@H](CCc1ccccc1)N[C@@H](C)C(=O)N1CC2(C[C@H]1C(=O)O)SCCS2`, the max response was -20.5%.

Turning to `CC(CN(C)C)CN1c2ccccc2S(=O)(=O)c2ccccc21` (configuration not stated), the max response is 23.6%.

For the compound `NC(=O)C[C@@H](N)C(=O)O`, the max response was -17.1%.

`CC#CCC(C)[C@H](O)/C=C/[C@@H]1[C@H]2C/C(=C/CCCC(=O)O)C[C@H]2C[C@H]1O` (some centres not stated): the max response is -19%.

With `O=c1[nH]cnc2[nH]cc(CN3CCCCC3)c12`, the max response was -7.83%.

With `CC(=O)N[C@@H](C=O)[C@H](O)[C@H](O)[C@@H](O)CO`, the max response is 5.53% and 4.97%.

With `C[C@]12CC[C@@H]3c4ccc(OS(=O)(=O)O)cc4CC[C@H]3[C@@H]1CCC2=O`, the max response is 3.98%.

Turning to `C[C@H](/C=C/[C@H](C)C(C)(C)O)[C@H]1CC[C@H]2/C(=C/C=C3C[C@@H](O)C[C@H](O)C3)CCC[C@]12C`, the max response was 23%.

With `NCCCC[C@H](NC(=O)[C@@H]1CCCN1C(=O)[C@@H]1CSSC[C@H](N)C(=O)N[C@@H](Cc2ccc(O)cc2)C(=O)N[C@@H](Cc2ccccc2)C(=O)N[C@@H](CCC(N)=O)C(=O)N[C@@H](CC(N)=O)C(=O)N1)C(=O)NCC(N)=O`, the max response was 0.366% and -14.6%.

For the compound `Nc1c(CC(=O)O)cccc1C(=O)c1ccccc1`, the max response is -7.36% and -8.46%.

For the compound `CCCCCCCCCCCCCCCCCC(=O)OCCO`, the max response is -9.35%.

As for `CC(C)(C)CC(=O)OCC(=O)[C@@]12OC(C)(C)O[C@@H]1C[C@H]1[C@@H]3CCC4=CC(=O)C=C[C@]4(C)[C@@]3(F)[C@@H](O)C[C@@]12C`, the max response is 0.193%.

Consider `O=S(=O)(O)Oc1ccc(C(c2ccc(OS(=O)(=O)O)cc2)c2ccccn2)cc1`, for which the max response is -0.878%.

As for `COc1ccc(CCNCC(O)COc2cccc(C)c2)cc1OC` (configuration not stated), the max response was -6.7%.

As to `Cn1nnnc1SCC1=C(C(=O)O)N2C(=O)[C@@H](NC(=O)[C@H](OC=O)c3ccccc3)[C@H]2SC1`, the max response is -7.31%.

In the case of `CCCN(CC)C(CC)C(=O)Nc1c(C)cccc1C` (configuration not stated), the max response is -6.86%.

Consider `CCN(CC)CCOC(=O)c1ccc(N)cc1Cl`, for which the max response was 1.25%.

`O=C1O[C@@H]2[C@@H](O)[C@H](O)O[C@@H]2[C@H]1O`: the max response was -9.13%.

As to `CCCCCCCCCCCCCCCC(=O)OC[C@@H](COP(=O)([O-])OCC[N+](C)(C)C)OC(=O)CCCCCCCCCCCCCCC`, the max response is 1.61%.

For the compound `O=C[C@H](O)[C@@H](O)[C@H](O[C@H]1O[C@H](CO)[C@@H](O[C@H]2O[C@H](CO)[C@@H](O)[C@H](O)[C@H]2O)[C@H](O)[C@H]1O)[C@H](O)CO`, the max response is -9.17%.

Consider `CCCCCC(O)/C=C/C=O` (configuration not stated), for which the max response is -19%.

With `CCCCCCCCCCCCCCCCCC(=O)[O][Al]`, the max response was -8.23%.

On to `CCCC(=O)N1CCCN(c2nc(N)c3cc(OC)c(OC)cc3n2)CC1`, for which the max response is -12.4%.

Regarding `COc1ccc(C(=O)Nc2ccccc2CCC2CCCCN2C)cc1` (configuration not stated), the max response was -11.1%.

On to `CO/N=C(\C(=O)N[C@@H]1C(=O)N2C(C(=O)OCOC(=O)C(C)(C)C)=C(/C=C\c3scnc3C)CS[C@H]12)c1csc(N)n1`, for which the max response is -14.1%.

On to `N[C@@H](C(=O)N[C@H]1C(=O)N2C(C(=O)O)=C(Cl)CC[C@H]12)c1ccccc1`, for which the max response is -8.22%.

In the case of `CCC(=O)OCC(=O)[C@@]1(OC(=O)CC)[C@H](C)C[C@H]2[C@@H]3CCC4=CC(=O)C=C[C@]4(C)[C@@]3(F)[C@@H](O)C[C@@]21C`, the max response was -9.03%.

Consider `c1cnc2cc3c(cc2n1)[C@@H]1CNC[C@H]3C1`, for which the max response was -10.7%.

With `NCCCC[C@H](NC(=O)[C@@H]1CCCN1C(=O)[C@@H]1CSSC[C@H](NC(=O)CNC(=O)CNC(=O)CN)C(=O)N[C@@H](Cc2ccc(O)cc2)C(=O)N[C@@H](Cc2ccccc2)C(=O)N[C@@H](CCC(N)=O)C(=O)N[C@@H](CC(N)=O)C(=O)N1)C(=O)NCC(N)=O` (H-GGGCYFQNCPKG-NH2; disulfide 4-9), the max response was -6.41%.

As for `CCN(CC)c1ccc(C(=C2C=CC(=[N+](CC)CC)C=C2)c2ccccc2)cc1`, the Potency is 1300 nM (active).

On to `NCCCC[C@H](NC(=O)[C@@H]1CCCN1C(=O)[C@@H]1CSSC[C@H](N)C(=O)N[C@@H](Cc2ccccc2)C(=O)N[C@@H](Cc2ccccc2)C(=O)N[C@@H](CCC(N)=O)C(=O)N[C@@H](CC(N)=O)C(=O)N1)C(=O)NCC(N)=O`, for which the max response was -12.7%.
